Assay results: PubChem BioAssay (NCATS)
Values joined by “and” are separate entries in the source; they are usually repeats but may differ in a detail not shown here. Equal values may be shown once. Results filed as inconclusive are left out. Active and inactive are the calls of the source. Unless noted, calls follow the shape of the dose curve; as a rule, active = well fitted activation curve with a large enough effect; inconclusive = small, poorly fitted or top-dose-only effect; inactive = flat fitted curve, though single readings scatter.

Key:
[1] = qHTS assay for small molecule activators of the p53 signaling pathway (AID 651743; active = well fitted activation curve with a large enough effect in the signal ratio, not every such curve was filed as active; the % refers to the signal ratio; also: % of control where 0% means no effect); conditions: HCT-116 p53RE-bla, beta-lactamase FRET ratio, 16 h; activation: hits give high values
How it was run: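 Reporter: beta-lactamase driven by p53 response elements, stably integrated in HCT-116 cells. Cells seeded at 4,000/well, 5 h preincubation, compound (DMSO) 16 h at 37 C; B/G FRET substrate 2 h RT; fluorescence intensity read.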

[2] = target: Peroxisome proliferator-activated receptor alpha (Homo sapiens) (UniProt Q07869); assay: qHTS assay for small molecule agonists of the peroxisome proliferator-activated receptor alpha (PPARalpha) signaling pathway (AID 651778); conditions: PathHunter PPARalpha complementation, chemiluminescence, 6 h; hits give high values; also: % of control where 0% means no effect
Sequence of Peroxisome proliferator-activated receptor alpha (Homo sapiens) (Q07869 whole entry, looked up, the tested form may be a part): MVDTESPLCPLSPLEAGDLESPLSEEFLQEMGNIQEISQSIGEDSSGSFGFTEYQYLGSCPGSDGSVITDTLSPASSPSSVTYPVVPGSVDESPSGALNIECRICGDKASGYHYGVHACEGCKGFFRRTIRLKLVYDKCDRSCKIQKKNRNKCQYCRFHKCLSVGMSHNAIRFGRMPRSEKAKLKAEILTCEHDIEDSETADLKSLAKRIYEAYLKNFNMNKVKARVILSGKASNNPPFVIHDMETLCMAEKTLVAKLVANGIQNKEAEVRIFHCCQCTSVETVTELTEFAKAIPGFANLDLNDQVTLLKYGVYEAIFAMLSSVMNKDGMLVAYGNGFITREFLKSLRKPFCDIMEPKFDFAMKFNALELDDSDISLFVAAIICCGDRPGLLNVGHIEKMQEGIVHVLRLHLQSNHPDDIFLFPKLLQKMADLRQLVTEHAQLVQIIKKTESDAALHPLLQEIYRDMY
How it was run: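 Enzyme-fragment complementation assay in which ligand-bound PPARalpha translocates and forms an active enzyme that generates chemiluminescence. Cells were plated overnight, exposed to compound for 6 hr at 37 C, and then given detection reagent for 60 min at room temperature.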

[3] = qHTS assay for small molecule activators of the nuclear factor-kappa B (NF-kB) signaling pathway (AID 651749; active = well fitted activation curve with a large enough effect in the signal ratio; the % refers to the signal ratio; also: % of control where 0% means no effect); conditions: NF-kB-bla ME-180 cells, beta-lactamase FRET ratio, 16 h; hits give high values
How it was run: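 NF-kB-bla ME-180 cells, 2,000/well; 23 nL compound or DMSO pinned; 16 hr, 37C/5% CO2; beta-lactamase FRET read-out.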

[4] = qHTS assay for environmental chemicals that activate the Aryl hydrocarbon Receptor (AhR) signaling pathway (AID 651777); conditions: 1A2-DRE human hepatoma cells, luciferase, 24 h; hits give high values; also: % of control where 0% means no effect; nearly all actives have a fitted effect of over 15% in size
How it was run: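 AhR activation is scored as a rise in luciferase from a stable DRE–CYP1A2 promoter construct in human hepatoma cells. Treatment lasts 24 hr at 37 C; detection uses One-Glo after 30 min at room temperature.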

[5] = qHTS assay for small molecule disruptors of the mitochondrial membrane potential - 1 hr assay (AID 651754; calls by dose curve; also: % is scaled to controls: 0 for no effect and ±100 for the full control effect; nearly all actives have a fitted effect of over 35% in size); conditions: series mostly up to 92.2 µM
How it was run: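 Read-out: dye fluorescence at 490 nm ex/535 nm em (monomers) and 540 nm ex/590 nm em (aggregates) in HepG2 cells. Compound exposure 1 hr at 37C, followed by 30 min dye loading.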

[6] = qHTS assay for small molecule disruptors of the mitochondrial membrane potential - 5 hr assay (AID 651755; calls by dose curve; also: % is scaled to controls: 0 for no effect and ±100 for the full control effect; nearly all actives have a fitted effect of over 40% in size); conditions: JC-1-type ratio dye; series mostly up to 92.2 µM
How it was run: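 Read-out: ratiometric Mito-MPS fluorescence, green monomer (ex 490/em 535) vs red mitochondrial aggregate (ex 540/em 590). HepG2 cells treated 5 hr at 37C before 30 min dye loading.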

CCOP(=S)(OCC)Oc1ccc2c(C)c(Cl)c(=O)oc2c1
inactive: activation [1] -4.7% | max response [2] -4.26%

COP(=S)(OC)SCN1C(=O)c2ccccc2C1=O
inactive: activation [1] 6.79% | activation [3] -2.37% | activation [4] -1.4% | max response [2] -0.635%

O=C1c2ccccc2C(=O)c2ccccc21
inactive: activation [1] 3.87% | activation [3] -2.5% | activation [4] 2.59% | max response [2] 0.92%

C[C@]12CCC(=O)C=C1CC[C@@H]1[C@@H]2CC[C@]2(C)C(=O)CC[C@@H]12
inactive: activation [1] -1.07% and 0.979% | Potency [5] | Potency [6] | activation [4] 2.9% and -2.01% | max response [2] -0.773% and -1.33%

Oc1ccc(Cl)cc1
inactive: activation [1] -2.59% | activation [3] -0.964% | activation [4] 0.502% | max response [2] 0.582%

CCCC(C)(COC(N)=O)COC(N)=O
inactive: activation [1] 1.72% and -1.16% | activation [3] 0.11% and -1.2% | Potency [5] | Potency [6] | activation [4] 1.18% and -0.314% | max response [2] -0.626% and -5.23%

NCCc1ccc(O)cc1
inactive: activation [1] -2.23% | activation [3] -0.88% | Potency [6] | activation [4] -0.313% | max response [2] -1.42%

[N-]=[N+]=CC(=O)OC[C@H](N)C(=O)O
inactive: activation [1] -0.27% | activation [3] -0.449% | max response [2] 0.305%
